Assay results from PubChem BioAssay (EPA / NIEHS).
Activity calls are given as the source filed them. How the source made its calls: active means hit-call score of the fitted dose curve at least 0.9, where 1 is the maximum; inactive means score below 0.9.

How the values were obtained:
[1] = APR_HepG2_P-H2AX_72hr: Apredica 72-hour HepG2 Assay for H2AX Phosphorylation (AID 2282916); conditions: imaging, actives raise or lower the signal;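 further: phospho-histone H2A.x immunostain intensity per cell marking DNA damage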
Procedure, shortened: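 Phospho-histone H2A.x immunofluorescence, multiplexed with Hoechst and c-Jun, quantified by high-content imaging. Compounds applied to HepG2 for 72 h across ten concentrations (0.39–200 uM, 0.5% DMSO), in duplicate; DMSO baseline.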

[2] = APR_HepG2_MitoMembPot_72hr: Apredica 72-hour HepG2 Assay for Mitochondrial Membrane Potential (AID 2282917); conditions: imaging, actives raise or lower the signal
Procedure, shortened: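 Membrane potential read by MitoTracker Red CMXRos (250 nM, 30 min, pre-fixation) fluorescence imaging of HepG2 after 72 hr exposure. Ten concentrations, 0.39–200 uM, duplicate wells, 0.5% DMSO; fitted in both directions against DMSO baseline.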

[3] = APR_HepG2_MitoticArrest_72hr: Apredica 72-hour HepG2 Assay for Mitotic Arrest (AID 2282918); conditions: high-content imaging, actives raise or lower the signal
Procedure, shortened: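 Mitotic arrest in HepG2 is scored from phospho-histone H3 staining after 72 hr dosing across 0.39–200 uM, with DMSO at 0.5% v/v. Nuclei are identified by Hoechst 33342 and fluorescence intensity is quantified per cell.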

[4] = APR_HepG2_MicrotubuleCSK_72hr: Apredica 72-hour HepG2 Assay for Microtubule CSK Stabilty (AID 2282919); conditions: HepG2 microtubule cytoskeleton, high-content imaging, actives raise or lower the signal
Procedure, shortened: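 High-content imaging of alpha-tubulin staining in fixed HepG2 cells after 72 hr treatment with ten concentrations from 0.39 to 200 uM (0.5% DMSO). Fitting was bidirectional against DMSO; taxol served as positive control.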

[5] = APR_HepG2_P-H2AX_24hr: Apredica 24-hour HepG2 Assay for H2AX Phosphorylation (AID 2282920); conditions: high-content imaging, actives raise or lower the signal
Procedure, shortened: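 Signal comes from a FITC-labeled secondary detecting phospho-histone H2A.x in fixed HepG2 cells, quantified by automated imaging at 20x. Dosing ran 24 hr across 0.39–200 uM with 0.5% v/v DMSO.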

[6] = APR_HepG2_StressKinase_72hr: Apredica 72-hour HepG2 Assay for Stress Kinase (AID 2282921); conditions: HepG2 stress kinase (phospho-c-Jun) imaging, actives raise or lower the signal
Procedure, shortened: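 Stress kinase signal is phospho-c-Jun immunofluorescence (1:500 primary, Cy3 secondary) in fixed, permeabilized human HepG2 cells imaged at 20x. Exposure lasted 72 hr over ten concentrations from 0.39 to 200 uM, 0.5% DMSO, in duplicate. Bidirectional fit versus DMSO.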

[7] = APR_HepG2_StressKinase_24hr: Apredica 24-hour HepG2 Assay for Stress Kinase (AID 2282922); conditions: HepG2 stress kinase (phospho-c-Jun) imaging, actives raise or lower the signal
Procedure, shortened: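 High-content imaging of phospho-c-Jun immunofluorescence in fixed, permeabilized HepG2 cells after 24 h dosing. Ten concentrations, 0.39 to 200 uM, run in duplicate at 0.5% v/v DMSO; gain or loss of signal versus DMSO.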

[8] = APR_HepG2_p53Act_72hr: Apredica 72-hour HepG2 Assay for p53 Activation (AID 2282923); conditions: high-content imaging, actives raise or lower the signal;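 further: average cellular p53 protein immunofluorescence intensity in HepG2 cells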
Procedure, shortened: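 After 72 h with compound (ten points, 0.39 to 200 uM, final DMSO 0.5% v/v), fixed HepG2 cells were labelled with sheep anti-p53 and Hoechst 33342 and imaged; gain or loss versus DMSO scored.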

[9] = APR_HepG2_MitoMass_72hr: Apredica 72-hour HepG2 Assay for Mitochondrial Mass (AID 2282924); conditions: high-content imaging, actives raise or lower the signal;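 further: MitoTracker Red CMXRos stain intensity per cell imaged as mitochondrial mass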
Procedure, shortened: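 Readout is imaged MitoTracker Red (250 nM, 30 min, pre-fixation) signal, fitted bidirectionally against DMSO baseline. Human HepG2 liver cells received compound 0.39–200 uM in duplicate for 72 hr, final DMSO 0.5%.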

[10] = APR_HepG2_NuclearSize_72hr: Apredica 72-hour HepG2 Assay for Nuclear Size (AID 2282925); conditions: high-content imaging, actives raise or lower the signal
Procedure, shortened: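 Nuclear size was read by high-content imaging of Hoechst 33342 stain after formaldehyde fixation. Compounds ran 72 h on HepG2 at 0.39 to 200 uM, with final DMSO 0.5% v/v. Curves fitted both directions relative to DMSO control.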

[11] = ATG_CRE_CIS: Attagene CIS-FACTORIAL HepG2 Assay for human cAMP Responsive Element (CRE) binding protein 3 (AID 2282926); conditions: HepG2 CRE cis-reporter, Attagene multiplexed mRNA; actives raise or lower the signal
Procedure, shortened: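 Cells carrying cis-regulated reporter constructs respond through their own endogenous factors. After 24 h treatment, RNA is reverse-transcribed, amplified, labelled and sized by capillary electrophoresis; up- and down-regulation are both scored against vehicle.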

[12] = biological target: CCAAT/enhancer-binding protein beta (Homo sapiens) (UniProt P17676); experiment: ATG_C_EBP_CIS: Attagene CIS-FACTORIAL HepG2 Assay for human CCAAT/Enhancer Binding Protein (C/EBP) beta (AID 2282927); conditions: HepG2 Attagene cis-factorial transcription factor reporter; actives raise or lower the signal
Procedure, shortened: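 Endogenous transcription factor activity in human liver HepG2 cells is inferred from induction of a CEBPB-linked reporter mRNA. Exposure lasts 24 h; activity is fitted in both directions relative to DMSO.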

[13] = ATG_CMV_CIS: Attagene CIS-FACTORIAL HepG2 Assay for human CMV (Internal Marker) (AID 2282928); conditions: HepG2 CMV promoter reporter, transcription factor profiling; actives raise or lower the signal;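 further: endpoint acts as a background internal control marker rather than a target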
Procedure, shortened: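 Fluorescence intensity of RT-PCR-derived reporter fragments, resolved by capillary electrophoresis, gives the signal. HepG2 liver cells bearing transfected cis-element reporters were treated 24 h; activity in either direction was fit relative to DMSO-treated controls.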

[14] = ATG_DR4_LXR_CIS: Attagene CIS-FACTORIAL HepG2 Assay for human Liver X Receptor (LXR), DR4 submotif (AID 2282929); conditions: HepG2 Attagene DR4 cis-reporter, mRNA transcription; actives raise or lower the signal
Procedure, shortened: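 Fluorescence intensity of labelled reporter cDNA fragments, separated by capillary electrophoresis, gives the signal. HepG2 cells bearing cis-regulated reporter constructs were treated 24 h; activity fitted bidirectionally relative to DMSO negative control.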

[15] = biological target: Aryl hydrocarbon receptor (Homo sapiens) (UniProt P35869); experiment: ATG_Ahr_CIS: Attagene CIS-FACTORIAL HepG2 Assay for human Aryl Hydrocarbon Receptor (Ahr) (AID 2282930); conditions: HepG2 AhR cis-factorial reporter transcription; actives raise or lower the signal
Procedure, shortened: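 Transient MRTU transfection of HepG2 → 24 h compound exposure → total RNA, oligo(dT) RT → PCR, 6-FAM extension, HpaI cut → CE fluorescence. DMSO = baseline; bidirectional curve fit.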

[16] = ATG_AP_1_CIS: Attagene CIS-FACTORIAL HepG2 Assay for human Activator Protein 1 (AP-1) (AID 2282931); conditions: HepG2 Attagene cis-factorial AP-1 reporter mRNA; actives raise or lower the signal
Procedure, shortened: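 Multiplexed HepG2 reporter assay, 24 h dosing. mRNA induction detected by RT-PCR plus capillary electrophoresis. Activity fitted in both directions against DMSO.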

[17] = ATG_AP_2_CIS: Attagene CIS-FACTORIAL HepG2 Assay for human Activator Protein 2 (AP-2) (AID 2282932); conditions: HepG2 AP-2 cis-reporter, Attagene transcription factor profiling; actives raise or lower the signal
Procedure, shortened: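 Endogenous transcription factor activity is reported through transfected multiplex reporter constructs in HepG2, after 24 h of compound exposure. Transcripts were quantified by RT-PCR and capillary electrophoresis of fluorescent fragments. Bidirectional fit against DMSO.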

[18] = ATG_BRE_CIS: Attagene CIS-FACTORIAL HepG2 Assay for human Bone Morphogenetic Protein (BMP) Response Element (BRE) (AID 2282933); conditions: HepG2 BMP response element reporter, Attagene transcription factor profiling; actives raise or lower the signal
Procedure, shortened: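 Multiplexed cis-reporter assay, HepG2, 24 h exposure. mRNA from reporter units quantified via RT-PCR/CE; DMSO baseline; bidirectional curve fit.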

[19] = biological target: Retinoic acid receptor alpha (Homo sapiens) (UniProt P10276); experiment: ATG_DR5_RAR_CIS: Attagene CIS-FACTORIAL HepG2 Assay for human Retinoic Acid Receptor Alpha (RARE), DR5 submotif (AID 2282934); conditions: HepG2 Attagene cis-factorial RARE DR5 reporter, mRNA; actives raise or lower the signal;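 on AC50: reporter responds to endogenous RAR alpha beta and gamma in HepG2 not RARA alone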
Procedure, shortened: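 Transient MRTU transfection of HepG2; 24 h compound treatment; TriZol RNA, oligo(dT) RT, PCR, FAM labelling, capillary electrophoresis. Bidirectional fit vs DMSO. Endogenous TF activity at DR5 RARE.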

[20] = biological target: Transcription factor E2F1 (Homo sapiens) (UniProt Q01094); experiment: ATG_E2F_CIS: Attagene CIS-FACTORIAL HepG2 Assay for human E2F Transcription Factor 1 (AID 2282935); conditions: HepG2 Attagene cis-reporter, E2F reporter RNA transcripts; actives raise or lower the signal
Procedure, shortened: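 Gain or loss of reporter transcript, fitted against DMSO, reflects E2F1-driven transcription. Transiently transfected HepG2 dosed 24 h before RNA isolation. Quantified by fluorescent RT-PCR products separated by capillary electrophoresis.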

Measured: AC50

Transcription factor E2F1 (Homo sapiens), sequence (Q01094 whole entry, looked up): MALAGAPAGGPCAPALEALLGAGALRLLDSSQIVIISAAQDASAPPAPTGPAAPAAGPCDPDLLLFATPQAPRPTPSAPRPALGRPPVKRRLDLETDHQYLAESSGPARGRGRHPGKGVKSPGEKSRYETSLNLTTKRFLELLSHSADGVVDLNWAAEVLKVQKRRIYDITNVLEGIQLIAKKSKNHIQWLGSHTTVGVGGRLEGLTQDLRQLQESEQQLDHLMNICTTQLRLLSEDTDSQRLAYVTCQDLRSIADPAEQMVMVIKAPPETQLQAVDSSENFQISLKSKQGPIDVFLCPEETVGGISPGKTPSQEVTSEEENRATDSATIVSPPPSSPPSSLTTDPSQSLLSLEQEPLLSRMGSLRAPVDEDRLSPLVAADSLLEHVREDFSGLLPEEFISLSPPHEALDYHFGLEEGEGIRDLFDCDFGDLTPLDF
CCAAT/enhancer-binding protein beta (Homo sapiens), sequence (P17676 whole entry, looked up): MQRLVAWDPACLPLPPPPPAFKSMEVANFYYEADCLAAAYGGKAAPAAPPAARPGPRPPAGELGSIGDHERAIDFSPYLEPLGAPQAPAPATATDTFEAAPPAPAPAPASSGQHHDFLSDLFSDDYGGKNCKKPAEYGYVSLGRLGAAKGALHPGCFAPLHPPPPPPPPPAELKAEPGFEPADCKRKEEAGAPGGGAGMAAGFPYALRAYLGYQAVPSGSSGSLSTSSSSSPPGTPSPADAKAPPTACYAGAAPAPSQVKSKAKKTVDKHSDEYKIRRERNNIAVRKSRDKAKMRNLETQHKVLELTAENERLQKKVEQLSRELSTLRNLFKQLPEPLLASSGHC
Aryl hydrocarbon receptor (Homo sapiens), sequence (P35869 whole entry, looked up): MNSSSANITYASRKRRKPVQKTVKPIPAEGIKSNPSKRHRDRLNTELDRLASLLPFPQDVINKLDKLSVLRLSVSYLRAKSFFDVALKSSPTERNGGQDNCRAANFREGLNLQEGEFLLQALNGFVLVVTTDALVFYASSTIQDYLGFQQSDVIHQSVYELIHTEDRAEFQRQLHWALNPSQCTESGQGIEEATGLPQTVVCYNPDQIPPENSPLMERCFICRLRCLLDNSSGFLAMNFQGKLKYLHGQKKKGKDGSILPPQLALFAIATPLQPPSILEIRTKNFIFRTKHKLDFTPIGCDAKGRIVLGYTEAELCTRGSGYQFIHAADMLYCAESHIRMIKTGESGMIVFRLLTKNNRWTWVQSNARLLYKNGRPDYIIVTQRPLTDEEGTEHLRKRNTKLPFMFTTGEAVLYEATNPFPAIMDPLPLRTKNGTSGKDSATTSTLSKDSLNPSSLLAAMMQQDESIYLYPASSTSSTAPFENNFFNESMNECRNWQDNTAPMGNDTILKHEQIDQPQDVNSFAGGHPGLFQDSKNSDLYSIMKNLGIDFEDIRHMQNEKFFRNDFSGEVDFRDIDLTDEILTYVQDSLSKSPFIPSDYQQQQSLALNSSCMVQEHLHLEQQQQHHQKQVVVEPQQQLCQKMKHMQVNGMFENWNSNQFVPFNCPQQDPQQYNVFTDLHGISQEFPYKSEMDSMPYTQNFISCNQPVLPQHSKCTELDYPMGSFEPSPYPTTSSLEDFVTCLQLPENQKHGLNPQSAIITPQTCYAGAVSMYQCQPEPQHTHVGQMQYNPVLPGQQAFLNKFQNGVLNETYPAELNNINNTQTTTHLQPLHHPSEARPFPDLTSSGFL
Retinoic acid receptor alpha (Homo sapiens), sequence (P10276 whole entry, looked up): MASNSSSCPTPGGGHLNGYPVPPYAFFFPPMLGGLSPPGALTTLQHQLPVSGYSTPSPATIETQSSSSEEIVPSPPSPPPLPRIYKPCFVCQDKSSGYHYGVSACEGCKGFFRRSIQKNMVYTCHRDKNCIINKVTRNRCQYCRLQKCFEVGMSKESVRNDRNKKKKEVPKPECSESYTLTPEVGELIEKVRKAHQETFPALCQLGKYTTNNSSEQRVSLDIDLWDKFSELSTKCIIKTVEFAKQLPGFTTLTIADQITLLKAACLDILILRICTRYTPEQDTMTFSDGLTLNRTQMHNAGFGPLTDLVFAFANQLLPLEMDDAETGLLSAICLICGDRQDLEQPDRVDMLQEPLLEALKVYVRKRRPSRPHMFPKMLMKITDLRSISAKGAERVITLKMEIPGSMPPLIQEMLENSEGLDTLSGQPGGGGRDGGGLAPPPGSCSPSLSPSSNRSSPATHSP

CC1=NNC(=O)N(/N=C/c2cccnc2)C1
inactive: all assays above

CCCCOC(=O)[C@@H](C)Oc1ccc(Oc2ccc(C#N)cc2F)cc1
not listed: [19]
inactive: all other assays above

CSC1=N[C@@](C)(c2ccccc2)C(=O)N1Nc1ccccc1
active: [4] 38.6 µM | [11] 4.24 µM | [12] 6.21 µM | [15] 50 µM | [16] 3.2 µM | [18] 5.2 µM
not listed: [19]
inactive: all other assays above

O=c1ccc(=O)[nH][nH]1
not listed: [19]
inactive: all other assays above

C=C(C)[C@H]1Cc2c(ccc3c2O[C@@H]2COc4cc(OC)c(OC)cc4[C@@H]2C3=O)O1
inactive: [4] | [7] | [9] | [10] | [14] | [15] | [17] | [20]
active: [1] 1.62 µM | [2] 15.7 µM | [3] 1.15 µM | [5] 12.2 µM | [6] 4.05 µM | [11] 0.0337 µM | [12] 0.0249 µM | [13] 0.0033 µM | [16] 0.0044 µM | [18] 0.0104 µM | [19] 0.0229 µM
